# Laboratory results published in PubChem BioAssay (Tox21).
# Inconclusive results are not listed. Calls of active or inactive are those of the source. Calls come from the whole dose curve; as a rule, active = well fitted activation curve with a large enough effect in the repeat runs; inconclusive = weak or mixed curves; inactive = no such curve, though single readings can be large or run the other way.
# Assay: qHTS assay for small molecules that induce genotoxicity in human embryonic kidney cells expressing luciferase-tagged ATAD5 (AID 651632); note: nearly all actives have a fitted effect of over 15% in size
# Conditions: HEK293T ATAD5-luciferase induction, 16 h; series mostly up to 83.3 µM
# Source text: U.S. Tox21 Program National Center for Advancing Translational Sciences [NCATS] NIH Chemical Genomics Center [NCGC] U.S. Environmental Protection Agency [EPA] National Institutes of Environmental Health Sciences [NIEHS] National Toxicology Program [NTP] U.S. Food and Drug Administration [FDA] Tox21 Assay Overview: As cancer cells divide rapidly and during every cell division they need to duplicate their genome by DNA replication. The failure to do so results in the cancer cell death. Based on this concept, many chemotherapeutic agents were developed but have limitations such as low efficacy and severe side effects etc. A new cell based assay was developed to find the compounds that effectively block DNA replication either by directly damaging DNA or by inhibiting other cellular mechanisms. Enhanced Level of Genome Instability Gene 1 (ELG1; human ATAD5) protein levels increase in response to various types of DNA damage. Using a luciferase reporter-gene tagged with ATAD5, a cell-based assay [developed by Kyungjae Myung, NHGRI, NIH] was used to measure the induction of ATAD5 in human embryonic kidney cells (HEK293T). So, increase in luciferase activity can be used to identify the compounds that cause genetic stress.
# Tox21 Assay Protocol Summary: For genotoxicity screening, 2,000 cells in 5 uL/well were dispensed into white, solid-bottom 1536-well plates using a Multidrop Combi (Thermo Scientific) dispenser. Following transfer of 23 nL compound or DMSO vehicle by a pin tool, the plates were incubated 16 hr at 37C and 5% CO2. 5 ul Amplite (AAT Bioquest, Inc.) was then added to each plate and following 30 min incubation at room temperature, luciferase activity was quantified on a ViewLux CCD-based plate reader.
row,SMILES,outcome
1,COc1ccc(N)c(C)c1,inactive
2,O=[N+]([O-])c1ccc2nc[nH]c2c1,inactive
3,CC1(C)OC[C@@H]2O[C@@]3(C(=O)O)OC(C)(C)O[C@H]3[C@@H]2O1,inactive
4,CC(CCl)OP(=O)(OC(C)CCl)OC(C)CCl (stereo not given),inactive
5,CCOCCOCCOCCO,inactive
6,COC(=O)CCCC(=O)OC,inactive
7,CC(=O)OC1CC(C)OC(C)O1 (stereo not given),inactive
8,NCCCCCCN,inactive
9,C=CC[N+](C)(C)CC=C,inactive
10,CCCCCCCO,inactive
11,CC(C)(C)c1cc(Cc2cc(C(C)(C)C)c(O)c(C(C)(C)C)c2)cc(C(C)(C)C)c1O,inactive
12,C=C(C)C(=O)OCC(C)C,inactive
13,CCCCC(C=O)CC (stereo not given),inactive
14,CCNc1ccccc1,inactive
15,Cc1ccc(C(C)C)c(O)c1,inactive
16,C[C@]12CCC(=O)C=C1CC[C@@H]1[C@@H]2[C@@H](O)C[C@@]2(C)[C@H]1CC[C@]2(O)C(=O)CO,inactive
17,CCOC(=O)n1ccn(C)c1=S,inactive
18,C=CCc1ccc(OC)c(OC)c1,inactive
19,CNC(=O)Oc1ccc2c(c1)[C@]1(C)CCN(C)[C@@H]1N2C,inactive
20,CC(=O)OCc1ccco1,inactive

row,SMILES,outcome
1,COc1ccc(OC)cc1,inactive
2,CC(O)CC(C)(C)O (stereo not given),inactive
3,NC(=S)NNC(N)=S,inactive
4,CCCOC(=O)c1ccccc1,inactive
5,CC(=O)OCc1ccccc1,inactive
6,CC(C)CC(C)O (stereo not given),inactive
7,CCO[Si](CCC#N)(OCC)OCC,inactive
8,CC(C)CCCCCCCOC(=O)CCCCC(=O)OCCCCCCCC(C)C,inactive
9,c1ccc2c(c1)Cc1ccccc1-2,inactive
10,COc1ccccc1OCC(O)CO (stereo not given),inactive
11,NCCN1CCNCC1,inactive
12,CC(C)=CCl,inactive
13,CC(=O)CC(C)(C)O,inactive
14,COc1ccc(C)cc1N,inactive
15,Brc1ccc(Br)c(Br)c1,inactive
16,Nc1nc(N)nc(-c2ccccc2)n1,inactive
17,CCCCCCCCCCN,inactive
18,CN(C)c1ccc(Cc2ccc(N(C)C)cc2)cc1,inactive
19,CCCCCCCCCCCC(=O)OC,inactive
20,O=C(O)c1ccccc1C(=O)O,inactive
